Lmaj promast: Leishmania major promastigote growth inhibition, primary screen; Leishmania major promastigotes, resazurin fluorescence viability; inhibition, % at 10 µM; 200,000 compounds, 9% hits; in the data active means inhibition above about 50%;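 further: promastigotes grown with compound for 44 hours at 28 °C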
Calpain2 inh: inhibitors of pig calpain II, primary screen, biochemical, fluorogenic peptide substrate, 1536-well | purified calpain II, 30 min | inhibition, % at 16 µM | 220,000 compounds, 0.37% hits;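 active means inhibition above about 50%, limit read from the data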
ROMK mod: ROMK potassium channel modulators, primary screen, cell-based, thallium flux, MLSMR library | ATP-sensitive inward rectifier potassium channel 1 (Homo sapiens), P48048 | Tet-inducible ROMK, thallium flux fluorescence; actives lie on both sides | B-score at 10 µM | 130,000 compounds, 2% hits | AID 1918, 2009;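 active means signal ratio slope over the read window, or its plate-corrected B-score, at least 3 SD from the plate mean, either direction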;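 further: B-score of the F/F0 ratio slope over 7 to 12 s after thallium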
Target sequence (P48048 whole entry, looked up): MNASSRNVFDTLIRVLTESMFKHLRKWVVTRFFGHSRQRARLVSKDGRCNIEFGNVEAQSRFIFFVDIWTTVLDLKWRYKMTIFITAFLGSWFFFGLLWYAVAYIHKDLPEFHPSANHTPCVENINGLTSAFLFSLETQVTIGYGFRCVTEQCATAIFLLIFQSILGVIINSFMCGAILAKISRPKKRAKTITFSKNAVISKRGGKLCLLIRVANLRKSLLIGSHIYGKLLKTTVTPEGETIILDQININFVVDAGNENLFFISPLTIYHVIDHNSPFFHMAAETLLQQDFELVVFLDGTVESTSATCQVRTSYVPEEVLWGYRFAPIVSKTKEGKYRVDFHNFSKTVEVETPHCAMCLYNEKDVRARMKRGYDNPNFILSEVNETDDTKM
WT yeast gro inh: growth inhibition of WT strain, primary screen, mitochondrial fusion inhibitor project, WT and mutant strains, chemical genetic; mitochondrial fusion phenotypic screen; inhibition, % at 10 µM; 190,000 compounds, 2.1% hits; AID 1362, 2008; in the data active means inhibition above about 58%; tested in S. cerevisiae
Cl transport mod: KCC2 cotransporter modulators, thallium flux, primary screen, cell-based, HEK293 KCC2, FluoZin-2 fluorescence, MLSMR; KCC2 cells, thallium flux FluoZin-2 fluorescence; B-score of Tl+ flux slope (higher = more flux/activation; lower = inhibition) at 10 µM; 190,000 compounds, 2.2% hits; Solute carrier family 12 member 5 (Homo sapiens), Q9H2X9;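 active means thallium flux slope and its plate-corrected score both differing from the plate sample mean at a set confidence after two filtering rounds, in either direction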;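 further: slope of fluorescence scaled to starting intensity during 10 to 20 s after thallium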
The depositor's hits bear a star; x = not tested or not shown. The list is not random: actives were taken first. Their share in the collection is about 12%.

SMILES	Lmaj promast	Calpain2 inh	ROMK mod	WT yeast gro inh	Cl transport mod
O=C(c1nn2c(C(F)(F)F)cc(-c3cccs3)nc2c1Br)N1CCCc2ccccc21	69*	-40	0.72	-6	-1.8
Cc1cc(NC(=O)CSc2nc3ccsc3c(=O)n2CCCC(=O)NCCc2ccccc2)no1	6	50*	0.71	0	-0.13
O=C(Nc1cccc2ccccc12)/C(Cl)=C/c1ccccc1	-2	58*	x	30	x
COc1ccc(S(=O)(=O)N2CCCCC2)cc1NS(=O)(=O)c1cc(Cl)ccc1Cl	0	5	1.2	13	-0.31
CCN1C(=O)/C(=C/c2c(C)nn(C)c2C)SC1=S	11	2	0.17	12	x
CN(Cc1ccccc1)C(=O)COC(=O)c1ccc(Cl)cc1N	-8	-122	-0.16	-4	-2
O=C(Nc1ccc(N2CCCC2)c(Cl)c1)c1ccc([N+](=O)[O-])cc1	-1	13	0.27	1	2.1
CS(=O)(=O)c1ncc(CO)n1Cc1ccccc1	-6	15	0.11	2	0.91
CC(=O)/C(C#N)=C1\NC(=O)C(Cc2ccccc2Cl)S1 (stereo not drawn)	2	-9	2	76*	0.66
O=C(Cn1cnc2c(cnn2-c2ccc(F)cc2)c1=O)N1CCCc2ccccc21	-6	-11	-2	2	x
CCOc1ccc2[nH]c(=O)c(CN(Cc3cccs3)Cc3nnnn3C(C)(C)C)cc2c1	73*	0	0.7	20	-0.12
Cc1cc(C)c2nc(SCC#N)cc(C)c2c1	-10	7	x	31	1.1
CCc1nnc(NC(=O)c2ccncc2)s1	-4	-3	-0.6	-7	0.023
COc1ccc(C2CC(c3ccc4ccccc4c3)=NN2C(=O)CNC2CCCCC2)cc1 (stereo not drawn)	100*	44	-1.6	38	-2.3
COC(=O)[C@@]1(Cc2ccc(OC)cc2)[C@@H]2C(=CC(=O)[C@H]2CC(=O)C(=O)N(C)C)CN1C(=O)c1ccccc1	100*	-35	-2.4	-11	-0.15
Cc1nc2ccc(NC(=O)c3ccccc3)cc2s1	-2	-11	-0.15	-12	-0.34
COc1ccc(-c2csc(N3C(=O)C4C5c6ccccc6C(c6ccccc65)C4C3=O)n2)cc1 (stereo not drawn)	60*	3	0.17	15	-0.17
CCc1c(C(=O)Nc2ccncc2)csc1C	32	-23	-1.3	23	x
COc1ccc(OC)c(NC(=O)C2C3CCC(O3)C2C(=O)O)c1 (stereo not drawn)	-6	21	x	-13	0.78
CCNc1nc(N)nc(Oc2ccc(OCCOc3ccc(Cl)cc3Cl)nn2)n1	98*	-18	x	8	-1.7
O=C(COC(=O)c1cc(=O)[nH]c(=O)[nH]1)Nc1cccc(S(=O)(=O)N2CCOCC2)c1	-8	-2	0.3	9	0.25
O=C(NCc1ccc(F)cc1)c1cc2n(n1)C(C(F)(F)F)CC(C1CC1)N2 (stereo not drawn)	3	66*	x	11	0.71
CCOC(=O)CS(=O)(=O)c1nc(-c2ccc(F)cc2)cc(C(F)(F)F)n1	-3	-5	x	7	-2.6
CCN(CC)C(=O)C1CCN(CC2CC=CCC2)CC1 (stereo not drawn)	84*	9	x	-11	1.5
Cc1nc(SCC(=O)NC(=O)NCCC(C)C)c2c(-c3cccs3)csc2n1	7	-3	x	-10	0.26
SMILES	Lmaj promast	Calpain2 inh	ROMK mod	WT yeast gro inh	Cl transport mod
COc1ccc(C(=O)NCCN2C(=O)S/C(=C\c3cccnc3)C2=O)cc1[N+](=O)[O-]	x	7	x	x	-2.8
Cc1ccc(CN2CCN(Cc3ccc(C)s3)CC2CCO)cc1 (stereo not drawn)	8	8	x	10	x
CSC(=S)N/N=C(\C)c1ccc(Br)cc1	-3	21	3.1*	68*	84*
CC(C)OP(=O)(OC(C)C)C(NC(=O)c1ccc(Br)cc1)c1ccccc1 (stereo not drawn)	14	24	x	30	0.47
CCc1nnc(NC(=O)c2ccc(S(=O)(=O)N3CCCc4ccccc43)cc2)o1	99*	-101	-0.16	70*	x
Cc1cc2c(=O)n(NC(N)=O)c(C)nc2s1	0	-25	x	-4	-0.66
COc1cc(C(C[N+](=O)[O-])c2c(N)n(C)c(=O)n(C)c2=O)ccc1O (stereo not drawn)	73*	-16	-0.27	-2	-0.8

Bioassay records: PubChem, several laboratories
